# Data from PubChem BioAssay (NCATS).
# Values joined by “and” are separate entries in the source; they are usually repeats but may differ in a detail not shown here. Equal entries are not always repeated. Inconclusive results are not listed. Entries that show only a call come without a potency. Unmarked numbers belong to inactive results. Active and inactive are the calls of the source. Calls follow the shape of the dose curve; as a rule, active = well fitted curve in the direction sought with a large enough effect; inconclusive = small, poorly fitted or top-dose-only effect, or another doubt; inactive = no such curve, though single readings can be large; an effect the other way counts as inactive or inconclusive.
# Legend:
# KB-3-1 = experiment: Cytotoxic Profiling of Annotated Libraries Using Quantitative High-Throughput Screening (AID 1296008); settings: Five cell lines viability, CellTiter-Glo ATP luminescence, 48-72 h; max response: stronger effect = lower value; also: nearly all actives have a fitted effect of over 60% in size
# How it was run: (§1)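 Cells exposed to compounds for 48 or 72 hr at 37 degrees Celsius. Viability read as ATP-coupled luminescence with CellTiter-Glo after 10 min at room temperature.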
# NIH3T3 [1] = experiment: as above; settings: Five cell lines viability, CellTiter-Glo ATP luminescence, 48-72 h; max response: stronger effect = lower value
# How it was run: as §1
# HEK293T [2] = experiment: qHTS assay to identify novel small-molecules to repurpose for Merkel cell carcinoma treatment (AID 1296009); settings: MCC and control cell lines, CellTiter-Glo viability, 72 h; at 44.8 µM (top of the series) unless noted; also: nearly all actives have a fitted effect of over 60% in size; also: potency is read from the fitted curve at half-maximal effect
# How it was run: (§2)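 CellTiter-Glo luminescence after 72 hr compound exposure at 37 degree celsius gave cell viability. Libraries NPC and MIPE were run as 8- and 11-point dose responses; RLUs normalized to DMSO (negative) and no-cell (cytotoxicity) controls.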
# MCC-13 = experiment: as above; settings: MCC and control cell lines, CellTiter-Glo viability, 72 h; series mostly up to 46 µM
# How it was run: as §2
# MCC-26 = experiment: as above; settings: MCC and control cell lines, CellTiter-Glo viability, 72 h; series mostly up to 46 µM
# How it was run: as §2
# MKL-1 = experiment: as above; settings: MCC and control cell lines, CellTiter-Glo viability, 72 h; series mostly up to 46 µM
# How it was run: as §2
# MKL-2 = experiment: as above; settings: MCC and control cell lines, CellTiter-Glo viability, 72 h; series mostly up to 46 µM
# How it was run: as §2
# NIH3T3 [3] = experiment: as above; settings: MCC and control cell lines, CellTiter-Glo viability, 72 h; series mostly up to 44.8 µM
# How it was run: as §2
# UISO = experiment: as above; settings: MCC and control cell lines, CellTiter-Glo viability, 72 h; series mostly up to 46 µM
# How it was run: as §2
# WaGa = experiment: as above; settings: MCC and control cell lines, CellTiter-Glo viability, 72 h; series mostly up to 46 µM
# How it was run: as §2
# C33A = experiment: Primary qHTS to identify gynecologic anti-cancer compounds using libraries of approved drugs and bioactive compounds (AID 1345084); settings: Gynecologic cancer cell panel viability, ATPlite luminescence, 48 h; series mostly up to 57.5 µM; also: nearly all actives have a fitted effect of over 55% in size
# How it was run: (§3)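 Luminescence from the ATPlite ATP-monitoring reagent indicates viable cell number; lower signal means cytotoxicity. Cells received compound 16 h after seeding and were exposed for 48 h across five concentrations.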
# CASKI = experiment: as above; settings: Gynecologic cancer cell panel viability, ATPlite luminescence, 48 h; series mostly up to 57.5 µM
# How it was run: as §3
# Es-2 = experiment: as above; settings: Gynecologic cancer cell panel viability, ATPlite luminescence, 48 h; series mostly up to 57.5 µM
# How it was run: as §3
# HeLa = experiment: as above; settings: Gynecologic cancer cell panel viability, ATPlite luminescence, 48 h; series mostly up to 57.5 µM
# How it was run: as §3
# Hek293T [4] = experiment: as above; settings: Gynecologic cancer cell panel viability, ATPlite luminescence, 48 h, control line for the selectivity index; series mostly up to 57.5 µM
# How it was run: as §3
# JEG-3 = experiment: as above; settings: Gynecologic cancer cell panel viability, ATPlite luminescence, 48 h; series mostly up to 57.5 µM
# How it was run: as §3
# OV90 = experiment: as above; settings: Gynecologic cancer cell panel viability, ATPlite luminescence, 48 h; series mostly up to 57.5 µM
# How it was run: as §3
# PA-1 = experiment: as above; settings: Gynecologic cancer cell panel viability, ATPlite luminescence, 48 h; series mostly up to 57.5 µM
# How it was run: as §3
# HACAT = experiment: qHTS assay to identify novel small-molecules to repurpose for Merkel cell carcinoma treatment (AID 1296009); settings: MCC and control cell lines, CellTiter-Glo viability, 72 h; at 44.8 µM (top of the series) unless noted; also: nearly all actives have a fitted effect of over 60% in size; also: potency is read from the fitted curve at half-maximal effect
# How it was run: as §2
# CAOV3 = experiment: Primary qHTS to identify gynecologic anti-cancer compounds using libraries of approved drugs and bioactive compounds (AID 1345084); settings: Gynecologic cancer cell panel viability, ATPlite luminescence, 48 h; series mostly up to 57.5 µM; also: nearly all actives have a fitted effect of over 55% in size
# How it was run: as §3
smiles,measurement,setting,value
COc1cc(Nc2nc3ccccc3nc2NS(=O)(=O)c2ccc(NC(=O)c3ccc(C)c(OC)c3)cc2)cc(OC)c1,max response,KB-3-1,6.27%
same,outcome,KB-3-1,inactive
same,max response,NIH3T3 [1],-5.22%
same,outcome,NIH3T3 [1],inactive
same,outcome,HEK293T [2],inactive
same,Potency,MCC-13,inactive
same,Potency,MCC-26,inactive
same,Potency,MKL-1,inactive
same,Potency,MKL-2,inactive
same,Potency,NIH3T3 [3],inactive
same,Potency,UISO,inactive
same,Potency,WaGa,inactive
same,Potency,C33A,inactive
same,Potency,CASKI,inactive
same,Potency,Es-2,inactive
same,Potency,HeLa,inactive
same,Potency,Hek293T [4],inactive
same,Potency,JEG-3,inactive
same,Potency,OV90,inactive
same,Potency,PA-1,inactive
NC(=O)c1ccc(N(C(N)=O)c2c(F)cccc2F)nc1-c1ccc(F)cc1F,max response,KB-3-1,7.33%
same,outcome,KB-3-1,inactive
same,max response,NIH3T3 [1],4.54%
same,outcome,NIH3T3 [1],inactive
same,Potency,MCC-13,inactive
same,Potency,MCC-26,inactive
same,Potency,MKL-1,inactive
same,Potency,MKL-2,inactive
same,Potency,NIH3T3 [3],inactive
same,Potency,UISO,inactive
same,Potency,WaGa,inactive
same,Potency,C33A,inactive
same,Potency,CASKI,inactive
same,Potency,Es-2,inactive
same,Potency,HeLa,inactive
same,Potency,Hek293T [4],inactive
same,Potency,JEG-3,inactive
same,Potency,OV90,inactive
same,Potency,PA-1,inactive
COc1ccc(-c2cc(=O)c3c(O)cc(O[C@@H]4O[C@H](CO[C@@H]5O[C@@H](C)[C@H](O)[C@@H](O)[C@@H]5O)[C@@H](O)[C@H](O)[C@@H]4O)cc3o2)cc1O,max response,KB-3-1,-0.879%
same,outcome,NIH3T3 [1],inactive
same,outcome,HACAT,inactive
same,outcome,HEK293T [2],inactive
same,Potency,MCC-13,inactive
same,Potency,MKL-1,inactive
same,Potency,MKL-2,inactive
same,Potency,NIH3T3 [3],inactive
same,Potency,UISO,inactive
same,Potency,WaGa,inactive
COc1ccc2c(c1)c(C1=C(c3c[nH]c4ccccc34)C(=O)NC1=O)cn2CCCN(C)C,max response,KB-3-1,-14.8%
same,max response,NIH3T3 [1],4.3%
same,outcome,HACAT,inactive
same,Potency,MCC-13,inactive
same,Potency,MCC-26,inactive
CC1=C(C(=O)Nc2cc3cn[nH]c3cc2F)C(c2ccc(C(F)(F)F)cc2)CC(=O)N1 (stereo not given),max response,KB-3-1,1.78% and 8.86%
same,max response,NIH3T3 [1],-7.07%
same,outcome,HACAT,inactive
same,outcome,HEK293T [2],inactive
same,Potency,MCC-26,inactive
same,Potency,MKL-1,inactive
same,Potency,MKL-2,inactive
same,Potency,UISO,inactive
same,Potency,C33A,inactive
same,Potency,CAOV3,inactive
same,Potency,CASKI,inactive
same,Potency,Es-2,inactive
same,Potency,HeLa,inactive
same,Potency,Hek293T [4],inactive
same,Potency,JEG-3,inactive
same,Potency,OV90,inactive
same,Potency,PA-1,inactive
CN(CC=CC#CC(C)(C)C)Cc1cccc2ccccc12,max response,KB-3-1,4.31%
same,max response,NIH3T3 [1],-1.72%
same,outcome,HACAT,inactive
same,outcome,HEK293T [2],inactive
same,Potency,MCC-13,inactive
same,Potency,MCC-26,inactive
same,Potency,MKL-1,inactive
same,Potency,MKL-2,inactive
same,Potency,UISO,inactive
same,Potency,WaGa,inactive
O=c1cc(-c2ccc(O)c(O)c2)oc2cc(O)cc(O)c12,outcome,KB-3-1,inactive
same,max response,NIH3T3 [1],3.33%
same,outcome,HACAT,inactive
same,outcome,HEK293T [2],inactive
same,Potency,MCC-13,inactive
same,Potency,MCC-26,inactive
same,Potency,MKL-1,inactive
same,Potency,MKL-2,inactive
same,Potency,UISO,inactive
N#CC(=C1Nc2ccccc2S1)c1ccnc(OCc2ccc(CN3CCOCC3)cc2)n1,max response,KB-3-1,-1.84%
same,max response,NIH3T3 [1],-8.13%
same,outcome,HACAT,inactive; activator
same,Potency,MCC-13,inactive
same,Potency,MCC-26,inactive
same,Potency,MKL-1,118 nM (active)
same,Potency,MKL-2,132 nM (active)
same,Potency,UISO,1480 nM (active)
same,Potency,WaGa,132 nM (active)
CN1CCC[C@H]1CCO[C@](C)(c1ccccc1)c1ccc(Cl)cc1,max response,KB-3-1,-5.55%
same,max response,NIH3T3 [1],-18.8%
same,outcome,HACAT,inactive
same,Potency,MCC-13,inactive
same,Potency,MCC-26,inactive
same,Potency,MKL-1,inactive
same,Potency,MKL-2,inactive
same,Potency,UISO,inactive
same,Potency,WaGa,inactive
CCC[C@@H](NC(=O)[C@@H]1[C@H]2CCC[C@@H]2CN1C(=O)[C@@H](NC(=O)[C@@H](NC(=O)c1cnccn1)C1CCCCC1)C(C)(C)C)C(=O)C(=O)NC1CC1,outcome,KB-3-1,inactive
same,outcome,NIH3T3 [1],inactive
same,outcome,HACAT,inactive
same,Potency,MCC-13,inactive
same,Potency,MCC-26,inactive
same,Potency,MKL-1,inactive
same,Potency,MKL-2,inactive
same,Potency,NIH3T3 [3],inactive
same,Potency,UISO,inactive
same,Potency,WaGa,inactive
NCC1CCC(C(=O)O)CC1 (stereo not given),max response,KB-3-1,7.37% and 2.9%
same,max response,NIH3T3 [1],-3.72%
same,outcome,HACAT,inactive
same,Potency,MCC-13,inactive
same,Potency,MCC-26,inactive
same,Potency,MKL-1,inactive
same,Potency,MKL-2,inactive
same,Potency,UISO,inactive
same,Potency,WaGa,inactive
CC(C)(OCc1nn(Cc2ccccc2)c2ccccc12)C(=O)O,max response,KB-3-1,5.01% and 9.63%
same,max response,NIH3T3 [1],2.54% and 3.58%
same,outcome,HACAT,inactive
same,outcome,HEK293T [2],inactive
same,Potency,MCC-13,inactive
same,Potency,MCC-26,inactive
same,Potency,MKL-1,inactive
same,Potency,MKL-2,inactive
same,Potency,UISO,inactive
same,Potency,WaGa,inactive
same,Potency,C33A,inactive
same,Potency,CASKI,inactive
same,Potency,Es-2,inactive
same,Potency,HeLa,inactive
same,Potency,Hek293T [4],inactive
same,Potency,JEG-3,inactive
same,Potency,OV90,inactive
same,Potency,PA-1,inactive
CN1[C@H]2CC[C@H]1CC(OC(=O)c1c[nH]c3ccccc13)C2 (stereo not given in full),max response,KB-3-1,6.19%
same,outcome,NIH3T3 [1],inactive
same,outcome,HACAT,inactive
same,Potency,MCC-13,inactive
same,Potency,MCC-26,inactive
same,Potency,MKL-1,inactive
same,Potency,MKL-2,inactive
same,Potency,NIH3T3 [3],inactive
same,Potency,UISO,inactive
same,Potency,WaGa,inactive
CCCCC(C=O)NC(=O)C(CC(C)C)NC(=O)OCc1ccccc1 (stereo not given),max response,KB-3-1,-12%
same,max response,NIH3T3 [1],-21.8%
same,outcome,HACAT,inactive
same,Potency,MCC-13,inactive
same,Potency,MCC-26,inactive
same,Potency,MKL-1,inactive
same,Potency,MKL-2,inactive
same,Potency,UISO,inactive
same,Potency,WaGa,inactive
CC1CNc2c(cccc2S(=O)(=O)N[C@@H](CCCN=C(N)N)C(=O)N2CC[C@@H](C)C[C@@H]2C(=O)O)C1 (stereo not given in full),max response,KB-3-1,9.69%
same,max response,NIH3T3 [1],-2.95%
same,outcome,HACAT,inactive
same,outcome,HEK293T [2],inactive
same,Potency,MCC-13,inactive
same,Potency,MCC-26,inactive
same,Potency,MKL-1,16600 nM (active)
same,Potency,MKL-2,3720 nM (active)
same,Potency,UISO,inactive
same,Potency,WaGa,4690 nM (active)
O=C(O)CCC=CCC[C@@H]1[C@H](N2CCCCC2)[C@@H](O)C[C@@H]1OCc1ccc(-c2ccccc2)cc1,outcome,KB-3-1,inactive
same,max response,NIH3T3 [1],3.59%
same,outcome,HACAT,inactive
same,Potency,MCC-13,inactive
same,Potency,MCC-26,inactive
same,Potency,MKL-1,inactive
same,Potency,MKL-2,inactive
same,Potency,UISO,inactive
same,Potency,WaGa,inactive
COc1nccc(-c2c(-c3ccc(F)cc3)ncn2C2CCC(O)CC2)n1 (stereo not given),outcome,KB-3-1,inactive
same,max response,NIH3T3 [1],-1.87%
same,outcome,HACAT,inactive
same,outcome,HEK293T [2],inactive
same,Potency,MCC-13,inactive
same,Potency,MCC-26,inactive
same,Potency,MKL-1,inactive
same,Potency,MKL-2,inactive
same,Potency,UISO,inactive
same,Potency,C33A,inactive
same,Potency,CAOV3,inactive
same,Potency,CASKI,inactive
same,Potency,Es-2,inactive
same,Potency,HeLa,inactive
same,Potency,Hek293T [4],inactive
same,Potency,JEG-3,inactive
same,Potency,PA-1,inactive
